The record followed here is PubChem BioAssay (EPA / NIEHS).

SMILES strings stand for the structures. The source made the active and inactive calls. The calls were made as follows: active = hit-call score of the fitted dose curve at least 0.9, where 1 is the maximum; inactive = score below 0.9.

What all share (conditions): mRNA level, 48 h; actives raise or lower the signal
Read-out in assay [1]: Glutathione S-Transferase (GSTA2), GSTA2 (gene 2939)
Description: LTEA_HepaRG_GSTA2: Life Technologies and Expression Analysis (LTEA) Assay for Glutathione S-Transferase (GSTA2) using HepaRG (AID 2283497). A digest of the protocol: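 Differentiated human HepaRG cells were exposed in duplicate for 48 h in serum-free induction medium, 8 points from 100 uM top in half-log steps, 0.5% DMSO. GSTA2 mRNA was measured by TaqMan qRT-PCR, normalized to ACTB, GAPDH and POLR2A; bidirectional fit versus DMSO.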

Read-out in assay [2]: Glutamate-cysteine ligase catalytic (GCLC), GCLC (gene 2729)
Description: LTEA_HepaRG_GCLC: Life Technologies and Expression Analysis (LTEA) Assay for Glutamate-cysteine ligase catalytic (GCLC) using HepaRG (AID 2283498). The essentials:
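Differentiated HepaRG cells exposed 48 h in serum-free induction medium, eight-point half-log series topping at 100 uM in 0.5% DMSO, duplicates. GCLC mRNA by qRT-PCR normalized to ACTB, GAPDH and POLR2A, fitted bidirectionally versus DMSO.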

Read-out in assay [3]: growth arrest and DNA damage 45 (GADD45G), GADD45G (gene 10912)
In words: LTEA_HepaRG_GADD45G: Life Technologies and Expression Analysis (LTEA) Assay for growth arrest and DNA damage 45 (GADD45G) using HepaRG (AID 2283499). The essentials: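 Differentiated human HepaRG cells in serum-free induction medium were exposed for 48 h to 8 half-log concentrations up to 100 uM in 0.5% DMSO, in duplicate. GADD45G mRNA was measured by TaqMan qRT-PCR, normalised to ACTB, GAPDH and POLR2A, and fitted bidirectionally against DMSO.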

Read-out in assay [4]: Glutamate-cysteine ligase regulatory (GCLM), GCLM (gene 2730)
Description: LTEA_HepaRG_GCLM: Life Technologies and Expression Analysis (LTEA) Assay for Glutamate-cysteine ligase regulatory (GCLM) using HepaRG (AID 2283500). The essentials:
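Cells were plated, cultured 48 h, switched to serum-free induction medium, then dosed in duplicate for 48 h at eight half-log concentrations up to 100 uM. RNA was then profiled by qRT-PCR; gain or loss versus DMSO was fitted.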

Read-out in assay [5]: Glutathione S-transferase M3 (GSTM3), GSTM3 (gene 2947)
Description: LTEA_HepaRG_GSTM3: Life Technologies and Expression Analysis (LTEA) Assay for Glutathione S-transferase M3 (GSTM3) using HepaRG (AID 2283501). A digest of the protocol:
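Differentiated HepaRG cells in serum-free induction medium were exposed in duplicate for 48 h to 8 half-log concentrations up to 100 uM in 0.5% DMSO. GSTM3 mRNA was measured by TaqMan qRT-PCR, normalized to ACTB/GAPDH/POLR2A, and fitted bidirectionally versus DMSO.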

Read-out in assay [6]: Heat shock 70 kDa protein 1 (HSPA1A), gene 3303
In words: LTEA_HepaRG_HSPA1A: Life Technologies and Expression Analysis (LTEA) Assay for Heat shock 70 kDa protein 1 (HSPA1A) using HepaRG (AID 2283502). A digest of the protocol:
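Readout is HSPA1A transcript level by microfluidic qRT-PCR, normalized to three housekeeping genes and analysed for gain or loss of signal relative to 0.5% DMSO. Human HepaRG cultures received test chemicals for 48 h at up to 100 uM.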

Read-out in assay [7]: 3-Hydroxy-3-Methylglutaryl-CoA Synthase 2 (HMGCS2), HMGCS2 (gene 3158)
Description: LTEA_HepaRG_HMGCS2: Life Technologies and Expression Analysis (LTEA) Assay for 3-Hydroxy-3-Methylglutaryl-CoA Synthase 2 (HMGCS2) using HepaRG (AID 2283504). A digest of the protocol: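 Differentiated human HepaRG cells were exposed in duplicate for 48 h in serum-free induction medium to eight concentrations (top 100 uM, half-log steps, 0.5% DMSO). HMGCS2 mRNA was quantified by TaqMan qRT-PCR, normalised to ACTB, GAPDH and POLR2A, then fitted bidirectionally against DMSO.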

Read-out in the next assay: HGF (gene 3082)
In words: LTEA_HepaRG_HGF: Life Technologies and Expression Analysis (LTEA) Assay for Hepatocyte Growth Facto (HGF) using HepaRG (AID 2283505). The essentials: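 Differentiated human HepaRG cells in serum-free induction medium were exposed in duplicate for 48 h to eight concentrations (top 100 uM, half-log steps, 0.5% DMSO). HGF mRNA was quantified by qRT-PCR, normalized to ACTB, GAPDH and POLR2A.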

Read-out in assay [8]: Cytochrome P450 7A1 (Homo sapiens) (UniProt P22680)
In words: LTEA_HepaRG_CYP7A1: Life Technologies and Expression Analysis (LTEA) Assay for Cytochrome P450 7A1 (CYP7A1) using HepaRG (AID 2283496). The essentials:
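HepaRG cells plated 48 h, then switched to serum-free induction medium and exposed in duplicate for 48 h to 8-point half-log series from 100 uM in 0.5% DMSO. CYP7A1 mRNA by qRT-PCR (TaqMan), normalized to ACTB/GAPDH/POLR2A; bidirectional fit versus DMSO.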

Read-out in assay [9]: Hypoxia-inducible factor 1-alpha (Homo sapiens) (UniProt Q16665)
In words: LTEA_HepaRG_HIF1A: Life Technologies and Expression Analysis (LTEA) Assay for Hypoxia-inducible factor 1 (HIF1A) Trancription factor using HepaRG (AID 2283503). The essentials: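 Differentiated HepaRG cells in serum-free induction medium exposed 48 h, in duplicate, to 8-point half-log series from 100 uM in 0.5% DMSO. HIF1A mRNA measured by TaqMan qRT-PCR, normalized to ACTB/GAPDH/POLR2A, fitted bidirectionally versus DMSO.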

Sequence of Hypoxia-inducible factor 1-alpha (Homo sapiens) (Q16665 whole entry, looked up): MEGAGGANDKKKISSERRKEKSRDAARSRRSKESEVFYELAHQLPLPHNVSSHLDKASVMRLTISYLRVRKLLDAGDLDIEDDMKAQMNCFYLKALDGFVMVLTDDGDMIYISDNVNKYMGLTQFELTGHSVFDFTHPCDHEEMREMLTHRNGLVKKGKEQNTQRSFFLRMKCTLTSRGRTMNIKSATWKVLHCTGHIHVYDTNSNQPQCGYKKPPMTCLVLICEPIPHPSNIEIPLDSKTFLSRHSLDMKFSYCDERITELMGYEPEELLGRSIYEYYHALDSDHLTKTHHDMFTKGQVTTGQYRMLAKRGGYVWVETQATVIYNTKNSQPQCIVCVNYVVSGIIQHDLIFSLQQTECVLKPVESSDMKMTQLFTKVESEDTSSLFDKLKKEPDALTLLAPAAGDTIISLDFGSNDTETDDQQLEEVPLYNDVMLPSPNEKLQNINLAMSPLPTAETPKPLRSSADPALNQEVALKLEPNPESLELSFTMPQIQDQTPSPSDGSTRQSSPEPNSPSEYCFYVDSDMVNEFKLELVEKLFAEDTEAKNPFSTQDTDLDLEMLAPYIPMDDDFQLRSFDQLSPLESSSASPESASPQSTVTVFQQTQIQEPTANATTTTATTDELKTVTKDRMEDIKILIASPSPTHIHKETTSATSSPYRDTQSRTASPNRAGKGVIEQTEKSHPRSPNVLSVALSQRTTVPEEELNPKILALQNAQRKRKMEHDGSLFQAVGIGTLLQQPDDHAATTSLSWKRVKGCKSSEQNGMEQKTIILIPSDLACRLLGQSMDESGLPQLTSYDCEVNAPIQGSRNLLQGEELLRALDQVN

For the compound `Cc1ccc(O)cc1`, the result in [1], in [2], in assay [3], in [4], in assay [5] and in [6] was inactive. In addition, the result (in assay [7]; in the assay with HGF (gene 3082)) was inactive.

Turning to `O=C1CCC(N2C(=O)c3ccccc3C2=O)C(=O)N1` (stereo unspecified), the call in assay [8], in assay [1], in [2], in assay [3], in assay [4] and in [5] was inactive. Also, the compound was called inactive (in assay [6]; in the assay with HGF (gene 3082)).

Regarding `CC1=CC(=O)CC(C)(C)C1`, the compound was classed as inactive in assay [8], in [1], in assay [2], in [3], in assay [4] and in assay [5]. Moreover, the compound was called inactive (in assay [6]; in assay [9]; in the assay with HGF (gene 3082)).

With `CCn1nc(Cc2ccccc2)cc1C1CCN(C[C@H]2C[C@H](N(C)[C@@H](C(=O)O)C(C)C)C[C@@H]2c2cccc(F)c2)CC1`, the values for the AC50 in [8], in assay [1] and in assay [3] were 13.4 µM (active), 50 µM (active) and 76.1 µM (active), respectively. Also, the result (in [2]; in assay [4]; in assay [5]; in assay [6]; in assay [9]; with HGF (gene 3082)) was inactive.

With `CCCC(=O)OCC`, the outcome in assay [8], in [1], in assay [2], in [3], in assay [4] and in assay [5] was inactive. In addition, the outcome (in [6]; in [9]; with HGF (gene 3082)) was inactive.

In the case of `CC(C)CCO`, the result in assay [1], in assay [2], in [3], in [4], in [5] and in assay [6] was inactive. In addition, the outcome (in assay [9]; in [7]; with HGF (gene 3082)) was inactive.

`CC(C)=CCC/C(C)=C\CO`: the call in assay [1], in [2], in assay [4], in assay [5], in assay [6] and in [7] was inactive. In the assay with HGF (gene 3082), the outcome was inactive.

With `O=C1CCCCCN1`, the result in [8], in assay [1], in assay [2], in assay [3], in assay [4] and in assay [5] was inactive. Moreover, the outcome (in assay [6]; in [9]; with HGF (gene 3082)) was inactive.

As for `CC(=O)c1ccc2c(c1)[C@H](NC(=O)c1ccc(F)cc1)[C@@H](O)C(C)(C)O2`, the compound was classed as inactive in assay [8], in assay [1], in assay [2], in [3], in [4] and in assay [5]. In addition, the outcome (in assay [6]; in assay [9]; with HGF (gene 3082)) was inactive.

`COCCOc1cc2cc(C(=O)NC3CCN(C(C)C)CC3)n(CC(=O)Nc3ccc(Cl)cn3)c2cn1`: the half-maximal activity concentration (AC50) (as a rule, the concentration at which the activity in the assay is half-maximal) in assay [8] is 41.2 µM (active); in assay [1], 45 µM (active); in assay [3] it was 45 µM (active); in assay [5] it was 45 µM (active); in assay [9], 72.9 µM (active); in [7] it was 47.2 µM (active). Further, the compound was classed as inactive (in assay [2]; in assay [4]; in the assay with HGF (gene 3082)).

For the compound `CC(O)CN(CCN(CC(C)O)CC(C)O)CC(C)O` (stereo unspecified), the compound was classed as inactive in assay [8], in [2], in assay [3], in assay [4], in assay [5] and in assay [6]. Also, the call (in assay [7]; in the assay with HGF (gene 3082)) was inactive. Further, the AC50 in assay [1] was 12.5 µM (active).

As to `CCC(C)(C)C(=O)O[C@H]1C[C@@H](C)C=C2C=C[C@H](C)[C@H](CC[C@@H]3C[C@@H](O)CC(=O)O3)[C@H]21`, the outcome in [1], in assay [2], in assay [3], in assay [4], in [5] and in assay [6] was inactive. The compound was called inactive (in assay [9]; in the assay with HGF (gene 3082)).

Consider `CC(C)=CCC/C(C)=C/CO`, for which the compound was called inactive (in assay [1]; in [2]; in [4]; in [5]; in the assay with HGF (gene 3082)).

On to `CCCN(C1CCN(C(=O)C2CCNCC2)CC1)[C@@H]1CCc2ccc(OC)cc2C1`, for which the AC50 is 77.3 µM (active) in assay [8]; 81 µM (active) in assay [1]; 50 µM (active) in assay [2]; 50 µM (active) in assay [5]; 79.6 µM (active) in assay [6]; 88.2 µM (active) in assay [9]. The compound was called inactive (in assay [3]; in assay [4]; with HGF (gene 3082)).

In the case of `Clc1nc(Cl)c(Cl)c(Cl)c1Cl`, the compound was called inactive in assay [8], in assay [1], in [2], in assay [3], in [4] and in assay [5]. The call (in assay [6]; in [9]; with HGF (gene 3082)) was inactive.

Regarding `CCOC(=O)c1ccc(C2CCC(NC[C@H](O)COc3ccc(O)c(NS(C)(=O)=O)c3)CC2)cc1` (stereo partly specified), the call in [8], in [1], in assay [2], in assay [3], in assay [4] and in assay [5] was inactive. In addition, the call (in [6]; in [9]; with HGF (gene 3082)) was inactive.

Consider `Cn1cnc([N+](=O)[O-])c1Sc1ncnc2nc[nH]c12`, for which the half-maximal activity concentration (AC50) in assay [8] was 2.09 µM (active); in assay [1], 1.35 µM (active); in assay [3] it was 1.11 µM (active). The call (in assay [2]; in assay [4]; in assay [5]; in assay [6]; with HGF (gene 3082)) was inactive.

Regarding `O=C(NS(=O)(=O)/C=C/c1ccccc1)c1ccc(F)cc1Cl`, the AC50 in [8] was 23.4 µM (active). The call in assay [1], in assay [2], in assay [3], in assay [4], in assay [5] and in [6] was inactive. Moreover, the outcome (in [9]; in the assay with HGF (gene 3082)) was inactive.

Consider `CCCCCCCCCCCCCCCO`, for which the result in assay [8], in assay [1], in assay [2], in assay [3], in [4] and in [5] was inactive. The outcome (in assay [6]; in [9]; in the assay with HGF (gene 3082)) was inactive.

On to `NC(=O)NO`, for which the compound was classed as inactive in assay [1], in assay [2], in [3], in assay [4], in assay [5] and in assay [6]. For the same compound, the compound was called inactive (in assay [7]; with HGF (gene 3082)).

Turning to `O=C(O)c1cc(N=Nc2ccc(S(=O)(=O)Nc3ccccn3)cc2)ccc1O`, the compound was called inactive in assay [8], in [1], in assay [2], in assay [3], in assay [4] and in assay [6]. Also, the compound was called inactive with HGF (gene 3082).

As for `Cc1ccc(N)cc1O`, the half-maximal activity concentration (AC50) in [8] was 24.4 µM (active). For the same compound, the compound was called inactive in assay [1], in assay [2], in [3], in assay [4], in assay [5] and in assay [6]. In addition, the compound was called inactive (in assay [9]; with HGF (gene 3082)).

Turning to `Nc1nc2ncc(CNc3ccc(C(=O)N[C@@H](CCC(=O)O)C(=O)O)cc3)nc2c(=O)[nH]1`, the outcome in assay [8], in [1], in assay [2], in assay [3], in assay [4] and in [5] was inactive. Further, the compound was called inactive (in assay [6]; with HGF (gene 3082)).

Consider `Cc1ccc(S(=O)(=O)O)cc1C`, for which the compound was classed as inactive in assay [8], in assay [1], in [2], in assay [3], in assay [4] and in [5]. Besides, the call (in [6]; in assay [9]; with HGF (gene 3082)) was inactive.

Take `CC(=O)OC[C@H]1O[C@@](COC(C)=O)(O[C@H]2O[C@H](COC(C)=O)[C@@H](OC(C)=O)[C@H](OC(C)=O)[C@H]2OC(C)=O)[C@@H](OC(C)=O)[C@@H]1OC(C)=O`: the outcome in assay [8], in [1], in assay [2], in assay [3], in assay [4] and in assay [5] was inactive. Also, the call (in assay [6]; in assay [9]; in the assay with HGF (gene 3082)) was inactive.
